Data on 37 compounds can be found in the supplement of paper PMC7411640.

Molecules are shown by their SMILES. Counter-ions that a name gives are not always drawn.

The experiment concerns MDA-MB-468. As to the kind of experiment: phospho-S6 immunofluorescence (DAPI-normalised), per-plate z-score; higher = higher phospho-S6 signal (less pathway suppression). To be noted: co-treatment: vehicle; 24 h. Here is the method:
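GPCR-targeted compound library (MedChemExpress HY-L006) tested on MDA-MB-468 PTEN-null TNBC cells in 384-well plates at 0.1, 1 or 10 uM, combined with vehicle, GDC0941 450 nM or lapatinib 1 uM, for 24 h. Phospho-S6 (S240/244) immunofluorescence normalised to DAPI and expressed as a per-plate z-score; values are the mean of biological triplicates.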
On to `COc1cc2c(cc1OC)-c1cc3ccc4c(c3c[n+]1CC2)OCO4` [Epiberberine (chloride)] (compound 10 µM), for which the “phospho-S6 immunofluorescence (z-score)” value came out at 1.66. Turning to `CCOc1cc(N)c(Cl)cc1C(=O)NCC1CN(Cc2ccc(F)cc2)CCO1` (configuration not stated) [Mosapride (citrate)] (compound 10 µM), the “phospho-S6 immunofluorescence (z-score)” value was 0.79. For `CCNC(=O)[C@@H]1CCCN1C(=O)[C@H](CCCNC(=N)N)NC(=O)[C@H](CC(C)C)NC(=O)[C@@H](CC(C)C)NC(=O)[C@H](Cc1ccc(O)cc1)NC(=O)[C@H](CO)NC(=O)[C@H](Cc1c[nH]c2ccccc12)NC(=O)[C@H](Cc1c[nH]cn1)NC(=O)[C@@H]1CCC(=O)N1` [Leuprolide (Acetate)] (compound 10 µM), the “phospho-S6 immunofluorescence (z-score)” value was 0.11. Under `NC(=O)NC1NC(=O)NC1=O` (configuration not stated) [Allantoin] (compound 10 µM) stands -0.01; under `CCN(CC)CCNC(=O)c1cc(Cl)c(N)cc1OC` [Metoclopramide] (compound 10 µM), -0.11; under `CN(C)CCOC(C)(c1ccccc1)c1ccc(Cl)cc1` (configuration not stated) [Chlorphenoxamine] (compound 10 µM), -4.5. For the compound `C[C@H](N)[C@H](O)c1cccc(O)c1` [Metaraminol (tartrate)] (compound 10 µM), the “phospho-S6 immunofluorescence (z-score)” value came to 0.73. Take `O=c1ccc2ccc(OCCCCN3CCN(c4cccc5sccc45)CC3)cc2[nH]1` [Brexpiprazole] (compound 10 µM): the “phospho-S6 immunofluorescence (z-score)” value was -4.57. Under `N=C(N)NCCCCN` [Agmatine (sulfate)] (compound 10 µM) stands 0.73; under `NC(N)=Nc1nc(CSCC/C(N)=N/S(N)(=O)=O)cs1` [Famotidine] (compound 10 µM), -0.29.

For the compound `CN(C)CCOC(c1ccccc1)c1ccccc1` [Diphenhydramine (hydrochloride)] (compound 10 µM), the “phospho-S6 immunofluorescence (z-score)” value worked out at 0.32. Turning to `O=C(O)CC1CCC2(CC1)CCN(c1cc(OC(F)(F)F)ccc1Cl)CC2` (compound 10 µM), the “phospho-S6 immunofluorescence (z-score)” value came out at 0.22. Under `CCCCC[C@H](O)/C=C/[C@H]1[C@H](O)CC(=O)[C@@H]1CCCCCCC(=O)O` [Prostaglandin E1] (compound 10 µM) stands -0.27; under `CN1N=C2CCN(C(=O)[C@@H](COCc3ccccc3)NC(=O)C(C)(C)N)C[C@@]2(Cc2ccccc2)C1=O` [Capromorelin (Tartrate)] (compound 10 µM), -0.14; under `C[C@](N)(Cc1ccc(O)c(O)c1)C(=O)O` (compound 10 µM), -0.1. The figure for `CCc1nc2c(C)nc(C)cc2n1-c1ccc(CCNC(=O)NS(=O)(=O)c2ccc(C)cc2)cc1` [Grapiprant] (compound 10 µM) is -0.51; for `Cc1cc(C(C)(C)C)cc(C)c1CC1=NCCN1` [Xylometazoline (hydrochloride)] (compound 10 µM) it is -0.38; for `COc1ccccc1Oc1c(NS(=O)(=O)c2ccc(C(C)(C)C)cc2)nc(-c2ncccn2)nc1OCCO` [Bosentan] (compound 10 µM) it is 1.05. Consider `COc1ccc(CCN2CCN(CCCc3ccccc3)CC2)cc1OC` [SA4503 (dihydrochloride)] (compound 10 µM), for which the “phospho-S6 immunofluorescence (z-score)” value is -0.47. Turning to `CCN(CC)CCCC(C)Nc1nc(C)cc(Nc2ccc3nc(C)cc(N)c3c2)n1` (configuration not stated) (compound 10 µM), the “phospho-S6 immunofluorescence (z-score)” value is 0.49. The figure for `COCCCN1CCC(NC(=O)c2cc(Cl)c(N)c3c2OCC3)CC1` [Prucalopride] (compound 10 µM) is 0.17; for `O=C1CCC(c2ccccc2)(C2CCN(Cc3ccccc3)CC2)C(=O)N1` (configuration not stated) [Benzetimide (hydrochloride)] (compound 10 µM) it is 0.11; for `c1ccc(NCc2ccc(CNc3ccccn3)cc2)nc1` (compound 10 µM) it is 0.72. Turning to `Cc1nc2n(c(=O)c1CCN1CCC(c3noc4cc(F)ccc34)CC1)CCCC2O` (configuration not stated) [Paliperidone] (compound 10 µM), the “phospho-S6 immunofluorescence (z-score)” value was determined as 0.5.

With `CC(C)OC(=O)N1CCC(Oc2ncnc3c2cnn3-c2ccc(S(C)(=O)=O)cc2F)CC1` (compound 10 µM), the “phospho-S6 immunofluorescence (z-score)” value was -0.38. Take `CC(NCCc1ccc(O)cc1)C(O)c1ccc(O)cc1` (configuration not stated) [Ritodrine (hydrochloride)] (compound 10 µM): the “phospho-S6 immunofluorescence (z-score)” value is 0.06. As for `Cc1ccc(C(=O)Nc2ccc(S(=O)(=O)O)c3cc(S(=O)(=O)O)cc(S(=O)(=O)O)c23)cc1NC(=O)c1cccc(NC(=O)Nc2cccc(C(=O)Nc3cc(C(=O)Nc4ccc(S(=O)(=O)O)c5cc(S(=O)(=O)O)cc(S(=O)(=O)O)c45)ccc3C)c2)c1` [Suramin (sodium salt)] (compound 10 µM), the “phospho-S6 immunofluorescence (z-score)” value was -0.09. Take `CCOC(=O)O[C@]1(C(=O)OCCl)CC[C@H]2[C@@H]3CCC4=CC(=O)C=C[C@]4(C)[C@H]3[C@@H](O)C[C@@]21C` [Loteprednol Etabonate] (compound 10 µM): the “phospho-S6 immunofluorescence (z-score)” value is -1.08. Under `CC#C[C@]1(O)CC[C@H]2[C@@H]3CCC4=CC(=O)CCC4=C3[C@@H](c3ccc(N(C)C)cc3)C[C@@]21C` [Mifepristone] (compound 10 µM) stands -0.01; under `NC(=O)[C@@H]1CCCC[C@@H]1C(=O)Nc1ccc(Cl)c(Cl)c1` (compound 10 µM), 0.47. The figure for `O=C(CN1C(=O)C2(CCCC2)NC[C@H]1c1cc(F)cc(F)c1)Nc1ccc2c(c1)C[C@@]1(C2)C(=O)Nc2ncccc21` [MK-3207 (Hydrochloride)] (compound 10 µM) is -0.48. Regarding `OCc1ccc(-c2nn(Cc3ccccc3)c3ccccc23)o1` [Lificiguat] (compound 10 µM), the “phospho-S6 immunofluorescence (z-score)” value amounted to 0.54. Consider `CN1CCN(CC(=O)N2c3ccccc3C(=O)Nc3cccnc32)CC1` [Pirenzepine (dihydrochloride)] (compound 10 µM), for which the “phospho-S6 immunofluorescence (z-score)” value was 0.23. The figure for `CCN(Cc1ccncc1)C(=O)C(CO)c1ccccc1` (configuration not stated) [Tropicamide] (compound 10 µM) is -0.17; for `O=C(c1ccc(F)cc1)N1CCC[C@H](c2nc(-c3ccc(F)cc3)no2)C1` (compound 10 µM) it is -2.93; for `O=C(Nc1cccc2c(=O)cc(-c3nnn[nH]3)oc12)c1ccc(OCCCCc2ccccc2)cc1` [Pranlukast (hemihydrate)] (compound 10 µM) it is 0.31. Take `CC(C(=O)Nc1cc(C#N)ccc1CCCC(=O)O)c1ccc(F)c2ccccc12` (configuration not stated) (compound 10 µM): the “phospho-S6 immunofluorescence (z-score)” value is -0.03.
